The panel holds about 79,000 compounds, 15% with a hit somewhere; the sample as a whole holds those more often. Rule as the data show it: active = growth inhibition above about 70%; inactive = the rest.
Experiments:
[1] = NCI Yeast Anticancer Drug Screen. Data for the rad50 strain (AID 155);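 also: 0% = growth of vehicle-only cultures of the same strain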; conditions: S. cerevisiae rad50 strain growth inhibition; at 50.0 µM; hits give high values
Summary of the method: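 Readout: growth inhibition relative to vehicle-treated cultures. Compound exposure was carried out in a genetically defined yeast strain deficient in DNA damage repair.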

[2] = NCI Yeast Anticancer Drug Screen. Data for the mec2-1 strain (AID 157); conditions: S. cerevisiae mec2-1 strain, at 50.0 µM, hits give high values
Summary of the method: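 Mutant yeast (mec2-1) grown with compound; growth inhibition relative to vehicle control reported.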

[3] = NCI Yeast Anticancer Drug Screen. Data for the sgs1 mgt1 strain (AID 161);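 also: 0% = growth of cultures given vehicle only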; conditions: S. cerevisiae sgs1 mgt1 strain, at 50.0 µM, hits give high values
Summary of the method: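 Yeast cells carrying a defined DNA-repair defect were exposed to test compounds. Growth inhibition was measured relative to vehicle-treated controls.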

[4] = NCI Yeast Anticancer Drug Screen. Data for the cln2 rad14 strain (AID 165);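 also: 0% = growth equal to vehicle treated cultures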; conditions: S. cerevisiae cln2 rad14 strain, at 50.0 µM, hits give high values
Summary of the method: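 Readout is yeast growth inhibition versus vehicle-treated controls, using a strain with cln2 and rad14 alterations exposed to compound.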

[5] = NCI Yeast Anticancer Drug Screen. Data for the bub3 strain (AID 167); conditions: S. cerevisiae bub3 mutant strain, at 50.0 µM, hits give high values
Summary of the method: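 Readout: yeast growth inhibition, expressed relative to vehicle-only wells. The test organism is a mutant strain from a panel with lesions in DNA repair or checkpoint genes.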

[6] = NCI Yeast Anticancer Drug Screen. Data for the mlh1 rad18 strain (AID 175); conditions: S. cerevisiae mlh1 rad18 strain growth inhibition; at 50.0 µM; hits give high values
Summary of the method: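 Genetically defined yeast (DNA repair-deficient) exposed to compounds; growth inhibition determined relative to vehicle.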

Measured: growth inhibition

COc1cccc(NC(=S)Nn2c(C)nc3ccccc3c2=O)c1
inactive: [1] -25.2% | [2] -14% | [3] -17.1% | [4] 0.25% | [5] -11.3% | [6] -28.6%

COC(=O)/C=C1/Nc2c(N)nc(N)nc2NC1=O
inactive: [1] 15.1% | [2] 8.2% | [3] 5.95% | [4] -2.1% | [5] -0.9% | [6] 3.15%

O=S(=O)(N1CCOCC1)N1CCOCC1
inactive: [1] -3.9% | [2] -7.7% | [3] -3.55% | [4] -25.6% | [5] 25.6% | [6] 3.85%

CCc1ccc2c(c1)C(C)(CC)CCC2C (configuration not stated)
inactive: [1] -2.45% | [2] -6.5% | [3] -16.4% | [4] -43% | [5] -8.95% | [6] 8.7%

Cc1c(C)c(C)c(CN2CCC(C)CC2)c(C)c1C
inactive: [1] -2.55% | [2] 9.85% | [3] -14.9% | [4] -17.6% | [5] 3.45% | [6] -9.1%

COC1(OC)CC2C(=O)N(Cc3ccccc3)C1C=C2S(=O)(=O)c1ccccc1 (configuration not stated)
inactive: [1] 2.5% | [2] 9.65% | [3] -18.2% | [4] -47.5% | [5] 1.55% | [6] 8.25%

CC(C)CNN(CC(C)C)C(N)=O
inactive: [1] -32.7% | [2] -25% | [3] -19.8% | [4] -24.7% | [5] -25.6% | [6] -20.1%

OC(CC(c1ccccc1)c1cccc2ccccc12)(c1ccccc1)c1ccccc1 (configuration not stated)
inactive: [1] -12.8% | [2] -17.9% | [3] -14.6% | [4] -7.65% | [5] -28.4% | [6] 3.3%

Clc1ccc(/C=C/c2ccc3ccccc3n2)cc1
inactive: [1] -2.65% | [2] -11.6% | [3] -13% | [4] -28.3% | [5] -14% | [6] 12%

O=[N+]([O-])/C(C(Cl)=C(Cl)Cl)=C1\NCCS1
inactive: [1] 39.7% | [2] 25.5% | [3] 40.2% | [4] 9.7% | [5] 34.6% | [6] 42.3%

O=C(CCCN1CCC(Nc2ccccc2)(c2nnnn2C2CCCCC2)CC1)c1ccc(F)cc1
inactive: [1] -7.05% | [2] -16.2% | [3] 0.3% | [4] 11.1% | [5] 1.25% | [6] 7.15%

N#Cc1nc(-c2ccccc2C(=O)O)oc1N
inactive: [1] -0.5% | [2] 9.8% | [3] -16.1% | [4] 5.7% | [5] -7.15% | [6] -62%

O=[N+]([O-])c1ccc(NC(c2ccccc2)c2ccc3cccnc3c2O)cc1 (configuration not stated)
inactive: [1] -6.35% | [2] -20.1% | [3] 0.2% | [4] -15.3% | [5] -2.75% | [6] -10.3%

CC1CCC(=O)N1c1ccc(N)cc1 (configuration not stated)
inactive: [1] -19% | [2] -15.5% | [3] -15.2% | [4] 11.2% | [5] -23.3% | [6] 10.1%

CSc1nc(=S)c2[nH]c(=S)[nH]c2[nH]1
inactive: [1] -1.2% | [2] 11.4% | [3] -6.5% | [4] -35.9% | [5] 21.5% | [6] 4.05%

COc1ccc(C(=O)C(O)c2ccc(OC)cc2)cc1 (configuration not stated)
inactive: [1] 8.15% | [2] -8.65% | [3] -1.55% | [4] -16.4% | [5] -4.35% | [6] 26.1%

Cc1cc(NS(=O)(=O)c2ccc(NC(=O)c3ccc(Cl)c4c(Nc5ccc(S(N)(=O)=O)cc5)c5ccccc5nc34)cc2)no1
inactive: [1] 34% | [2] 36.8% | [3] 33.5% | [4] 46.2% | [5] 31.4% | [6] 68.1%

COc1ccc(C(O)C(=O)c2nc3ccc([N+](=O)[O-])cc3[nH]c2=O)cc1 (configuration not stated)
inactive: [1] -16.5% | [2] -49.5% | [3] -29.5% | [4] -22.1% | [5] -36.5% | [6] -5.2%

C[Si](Cn1ccc(=O)n(C[Si](C)(c2ccccc2)c2ccccc2)c1=O)(c1ccccc1)c1ccccc1
inactive: [1] -3.7% | [2] -7.65% | [3] -12.3% | [4] -13.9% | [5] -2.4% | [6] 15.2%

CC#CCOC(=O)c1ccccc1OC(C)=O
inactive: [1] 27.8% | [2] -1.75% | [3] 23.9% | [4] 9.7% | [5] 26.9% | [6] 19.1%

CSC1=Nc2ccccc2N=C(c2ccccc2)C1
inactive: [1] 41.9% | [2] -10.8% | [3] 52% | [4] 9.05% | [5] 44.8% | [6] 23.3%

CO/N=C1\CC(NC(=O)C(F)(F)F)c2ccsc21 (configuration not stated)
inactive: [1] 11.6% | [2] 6.9% | [3] 8% | [4] 13.3% | [5] -2.8% | [6] 38.9%

N#CC(C#N)=CC(C#N)C#N
inactive: [1] -10% | [2] -4.3% | [3] -12.2% | [4] -65.1% | [5] 5.1% | [6] -11.7%

CCOC(=O)C1=C(C(=O)c2ccc(OC)cc2)C(c2cccc([N+](=O)[O-])c2)C(C(=O)c2ccc(OC)cc2)=C(C(=O)OCC)N1
inactive: [1] -30.8% | [2] -1.6% | [3] -2.5% | [4] -2.85% | [5] -6.45% | [6] 2%

Cc1ccc(C(C)C)cc1NC(=O)c1cccc([N+](=O)[O-])c1
inactive: [1] -8.4% | [2] 6.9% | [3] 18.9% | [4] -7.1% | [5] 18.9% | [6] 8%

COc1ccc2c(c1)SC1=NNC(=O)CN12
inactive: [1] -21.6% | [2] -27.6% | [3] -9.45% | [4] -39.1% | [5] -12.2% | [6] -22.9%

COC(=O)C(C(=O)C(=O)Nc1c(Cl)cc([N+](=O)[O-])cc1Cl)c1nc2cc(C)c(C)cc2[nH]c1=O (configuration not stated)
inactive: [1] 16.6% | [2] 3.1% | [3] 20.8% | [4] 14.3% | [5] -4.85% | [6] -9.75%

COc1ccc(CCNC(=S)NCCc2ccc(OC)cc2)cc1
inactive: [1] 11.8% | [2] 12.8% | [3] -1.4% | [4] -28% | [5] -7.25% | [6] -21%

CCCCCCC#CC(=O)OCCCC
inactive: [1] -9.8% | [2] -14.9% | [3] 6.05% | [4] -20% | [5] -21.5% | [6] -16.4%

COc1ccc(/C=N/Nc2nc3ccccc3c(=O)n2-c2ccccc2)cc1
inactive: [1] -56.3% | [2] -17.8% | [3] -38.6% | [4] -29.2% | [5] -11% | [6] -42%

C=C1CC(C)(Cn2cnc3c(N)ncnc32)OC1=O (configuration not stated)
inactive: [1] 9% | [2] 10.6% | [3] 9.05% | [4] 20.1% | [5] 16.7% | [6] 21.1%

CC1(C(=O)O)CCCCCCC1O (configuration not stated)
inactive: [1] 10.2% | [2] 9.55% | [3] -2.55% | [4] 8.1% | [5] -6.1% | [6] -7.9%

CN(C)CC(N)C(=O)O (configuration not stated)
inactive: [1] -4.35% | [2] -13.1% | [3] -12.2% | [4] -13.6% | [5] -21.3% | [6] -18.6%

CCOC(=O)CCC(NC(=O)N1CCN(c2c(C)nc(C)[nH]c2=O)CC1)C(=O)OCC (configuration not stated)
inactive: [1] 11.6% | [2] -0.1% | [3] 10.6% | [4] -4.7% | [5] 12.7% | [6] 18.6%

CCC(=O)Oc1ccc(C(C)(C)C)cc1
inactive: [1] -5.85% | [2] -3.75% | [3] 1.95% | [4] -2.25% | [5] 11.1% | [6] 1.1%

CC(C)N(C(=O)C12CC3CC(CC(C3)C1)C2)C(C)C
inactive: [1] 24.9% | [2] 0.45% | [3] 8.05% | [4] 13.2% | [5] 20.9% | [6] 6.15%

O=C(O)/C=C/C(=O)Nc1cc(Cl)cc2c1-c1c(Cl)cc(Cl)cc1C2=O
inactive: [1] 30.9% | [2] 8.95% | [3] 31.6% | [4] -52.6% | [5] -4% | [6] 4.25%
